# Assay results taken from PubChem BioAssay (EPA / NIEHS).
# Where “and” joins values, the source holds several entries; their conditions need not be identical. Identical values can stand only once. Results filed as inconclusive are left out. A structure can be active in one record and inactive in another. Calls of active or inactive are those of the source. The calls were made as follows: active = hit-call score of the fitted dose curve at least 0.9, where 1 is the maximum; inconclusive = response in the unintended direction; inactive = score below 0.9.
# Key:
# [1] = target: human AKT serine/threonine Kinase 1 (AKT1), AKT1 (gene 207) (UniProt P31749); assay: NVS_ENZ_hAKT1: NovaScreen (NVS) Enzymatic Assay for human AKT serine/threonine Kinase 1 (AKT1) (AID 2283138)
# human AKT serine/threonine Kinase 1 (AKT1), AKT1 (gene 207), sequence (P31749 whole entry, looked up): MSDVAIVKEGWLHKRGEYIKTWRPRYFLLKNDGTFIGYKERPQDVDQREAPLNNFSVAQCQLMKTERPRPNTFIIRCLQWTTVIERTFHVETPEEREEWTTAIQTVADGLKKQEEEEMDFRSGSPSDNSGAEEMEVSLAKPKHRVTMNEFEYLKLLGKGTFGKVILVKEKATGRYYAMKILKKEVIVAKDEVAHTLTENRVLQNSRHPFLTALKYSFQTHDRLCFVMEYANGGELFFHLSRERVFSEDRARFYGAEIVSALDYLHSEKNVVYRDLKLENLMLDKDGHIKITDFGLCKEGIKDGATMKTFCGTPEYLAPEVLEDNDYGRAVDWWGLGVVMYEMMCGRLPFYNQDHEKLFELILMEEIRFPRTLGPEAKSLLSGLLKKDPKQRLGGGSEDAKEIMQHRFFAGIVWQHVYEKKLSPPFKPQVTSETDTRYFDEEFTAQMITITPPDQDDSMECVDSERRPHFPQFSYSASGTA
# Outline: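 Fluorescence and mobility-shift readout of kinase activity, taken 1 h post-dosing in a cell-free format with recombinant protein. Primary screen at 25 uM in duplicate; hits (e.g. 30% inhibition) retested in concentration series topping at 50 uM.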
# [2] = target: human Beta-secretase (BACE), BACE1 (gene 23621) (UniProt P56817); assay: NVS_ENZ_hBACE: NovaScreen (NVS) Enzymatic Assay for human Beta-secretase (BACE) (AID 2283140);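 also: hits are inhibitors that reduce fluorescent substrate signal versus DMSO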
# human Beta-secretase (BACE), BACE1 (gene 23621), sequence (P56817 whole entry, looked up): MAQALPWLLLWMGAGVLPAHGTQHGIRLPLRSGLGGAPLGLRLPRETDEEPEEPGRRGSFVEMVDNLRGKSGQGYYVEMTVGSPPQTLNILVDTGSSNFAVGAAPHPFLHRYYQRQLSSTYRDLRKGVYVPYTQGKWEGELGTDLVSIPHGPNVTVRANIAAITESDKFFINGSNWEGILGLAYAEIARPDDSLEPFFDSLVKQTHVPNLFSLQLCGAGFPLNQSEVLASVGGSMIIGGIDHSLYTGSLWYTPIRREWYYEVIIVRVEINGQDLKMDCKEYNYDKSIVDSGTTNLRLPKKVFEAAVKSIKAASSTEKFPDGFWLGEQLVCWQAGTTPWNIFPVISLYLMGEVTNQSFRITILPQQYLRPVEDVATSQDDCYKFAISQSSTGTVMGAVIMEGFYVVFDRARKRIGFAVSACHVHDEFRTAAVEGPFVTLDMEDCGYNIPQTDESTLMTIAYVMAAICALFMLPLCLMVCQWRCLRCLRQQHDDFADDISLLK
# Outline: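 SF9-expressed enzyme, cell-free; fluorescent substrate readout after 1 h. Screened at 25 uM single concentration, duplicate; hits retested in concentration series. Activity relative to DMSO baseline, loss-of-signal.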
# [3] = target: human Aurora Kinase A - serine/threonine-protein Kinase 6 (AurA), AURKA (gene 6790) (UniProt O14965); assay: NVS_ENZ_hAurA: NovaScreen (NVS) Enzymatic Assay for human Aurora Kinase A - serine/threonine-protein Kinase 6 (AurA) (AID 2283142)
# human Aurora Kinase A - serine/threonine-protein Kinase 6 (AurA), AURKA (gene 6790), sequence (O14965 whole entry, looked up): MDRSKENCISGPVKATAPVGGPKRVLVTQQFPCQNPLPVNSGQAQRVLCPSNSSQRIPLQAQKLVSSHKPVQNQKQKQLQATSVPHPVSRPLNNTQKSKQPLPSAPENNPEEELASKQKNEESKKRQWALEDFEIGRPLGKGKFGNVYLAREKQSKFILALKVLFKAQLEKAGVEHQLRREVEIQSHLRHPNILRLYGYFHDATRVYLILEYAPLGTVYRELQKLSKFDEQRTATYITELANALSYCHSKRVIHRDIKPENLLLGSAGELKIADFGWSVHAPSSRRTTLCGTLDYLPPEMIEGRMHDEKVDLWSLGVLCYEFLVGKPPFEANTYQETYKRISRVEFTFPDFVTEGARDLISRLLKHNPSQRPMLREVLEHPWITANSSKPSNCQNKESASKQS
# Outline: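 Recombinant human AurA activity read by fluorescence after mobility-shift separation of product from substrate; 1 hour incubation. Chemicals first run in duplicate at 25 uM, then concentration series to 50 uM if over threshold; fitted relative to DMSO.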
# [4] = target: human Casein Kinase 2- alpha 2 beta 2 (CK2a2b2), CSNK2A1 (gene 1457) (UniProt P68400); assay: NVS_ENZ_hCK2a2b2: NovaScreen (NVS) Enzymatic Assay for human Casein Kinase 2- alpha 2 beta 2 (CK2a2b2) (AID 2283147)
# Outline: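 Compounds were first screened in duplicate at 25 uM, and those passing the threshold were re-tested in concentration series up to a 50 uM maximum. Kinase activity of recombinant human CK2 α2β2 was measured 1 h after dosing by fluorescent substrate/product mobility-shift separation.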
# [5] = target: human Casein Kinase 1-delta (CK1D), CSNK1D (gene 1453) (UniProt P48730); assay: NVS_ENZ_hCK1D: NovaScreen (NVS) Enzymatic Assay for human Casein Kinase 1-delta (CK1D) (AID 2283148)
# human Casein Kinase 1-delta (CK1D), CSNK1D (gene 1453), sequence (P48730 whole entry, looked up): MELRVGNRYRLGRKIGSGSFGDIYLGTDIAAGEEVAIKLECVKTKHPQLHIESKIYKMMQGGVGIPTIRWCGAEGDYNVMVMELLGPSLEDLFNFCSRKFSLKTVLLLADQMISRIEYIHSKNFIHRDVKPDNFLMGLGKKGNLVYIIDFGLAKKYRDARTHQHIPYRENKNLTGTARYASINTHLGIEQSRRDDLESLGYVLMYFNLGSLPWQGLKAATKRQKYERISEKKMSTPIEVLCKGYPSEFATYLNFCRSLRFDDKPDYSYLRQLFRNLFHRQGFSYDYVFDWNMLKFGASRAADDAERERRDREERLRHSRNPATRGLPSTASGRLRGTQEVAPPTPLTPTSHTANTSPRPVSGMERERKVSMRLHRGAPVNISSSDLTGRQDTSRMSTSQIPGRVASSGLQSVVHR
# Outline: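 Recombinant human CK1-delta, cell-free; fluorescent substrate with electrophoretic mobility-shift separation of product, read 1 h after dosing. Single 25 uM duplicate screen, then concentration-response up to 50 uM; loss of signal vs DMSO.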
# [6] = target: human Ephrin type-A Receptor 2 (EphA2), EPHA2 (gene 1969) (UniProt P29317); assay: NVS_ENZ_hEphA2: NovaScreen (NVS) Enzymatic Assay for human Ephrin type-A Receptor 2 (EphA2) (AID 2283155)
# human Ephrin type-A Receptor 2 (EphA2), EPHA2 (gene 1969), sequence (P29317 whole entry, looked up): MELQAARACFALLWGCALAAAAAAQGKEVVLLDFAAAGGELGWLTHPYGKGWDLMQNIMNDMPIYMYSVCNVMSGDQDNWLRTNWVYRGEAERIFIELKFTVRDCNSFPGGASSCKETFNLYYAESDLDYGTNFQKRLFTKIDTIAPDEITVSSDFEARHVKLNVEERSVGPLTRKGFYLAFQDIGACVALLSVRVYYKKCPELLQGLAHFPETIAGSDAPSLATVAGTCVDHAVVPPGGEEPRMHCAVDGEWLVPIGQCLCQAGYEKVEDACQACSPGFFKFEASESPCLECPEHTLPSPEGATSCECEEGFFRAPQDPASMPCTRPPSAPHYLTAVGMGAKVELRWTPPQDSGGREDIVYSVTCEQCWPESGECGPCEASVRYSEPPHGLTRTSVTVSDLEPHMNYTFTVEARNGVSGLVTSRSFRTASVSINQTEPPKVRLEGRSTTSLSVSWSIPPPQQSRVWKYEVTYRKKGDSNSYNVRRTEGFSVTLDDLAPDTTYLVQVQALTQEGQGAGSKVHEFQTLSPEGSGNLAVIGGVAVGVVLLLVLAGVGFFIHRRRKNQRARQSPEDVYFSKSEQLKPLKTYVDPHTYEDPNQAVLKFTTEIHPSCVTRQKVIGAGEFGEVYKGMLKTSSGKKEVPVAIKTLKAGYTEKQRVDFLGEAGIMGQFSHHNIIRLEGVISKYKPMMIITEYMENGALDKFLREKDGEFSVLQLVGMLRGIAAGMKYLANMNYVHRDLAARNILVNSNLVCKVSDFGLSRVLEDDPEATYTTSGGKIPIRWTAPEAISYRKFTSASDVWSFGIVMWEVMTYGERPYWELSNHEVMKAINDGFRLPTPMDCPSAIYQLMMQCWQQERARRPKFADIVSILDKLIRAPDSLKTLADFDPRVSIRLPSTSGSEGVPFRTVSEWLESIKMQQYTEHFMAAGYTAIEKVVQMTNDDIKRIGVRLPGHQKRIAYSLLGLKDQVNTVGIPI
# Outline: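 Enzyme activity of recombinant EphA2 read by fluorescence after mobility-shift separation, 1 h after dosing. Chemicals first tested at 25 uM (duplicate); those passing threshold run as concentration series, top 50 uM, single replicate, relative to DMSO.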
# [7] = target: human Ephrin type-A Receptor 1 (EphA1), EPHA1 (gene 2041) (UniProt P21709); assay: NVS_ENZ_hEphA1: NovaScreen (NVS) Enzymatic Assay for human Ephrin type-A Receptor 1 (EphA1) (AID 2283158);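 also: activity is signal loss versus DMSO meaning EphA1 kinase inhibition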
# Outline: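 Cell-free kinase activity with recombinant protein, 1 hour after dosing; product separated by electrophoretic mobility shift, fluorescence read. Primary screen at 25 uM in duplicate; hits run as concentration-response up to 50 uM, relative to DMSO.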
# [8] = target: human Elastase, ELANE (gene 1991) (UniProt P08246); assay: NVS_ENZ_hElastase: NovaScreen (NVS) Enzymatic Assay for human Elastase (AID 2283153)
# human Elastase, ELANE (gene 1991), sequence (P08246 whole entry, looked up): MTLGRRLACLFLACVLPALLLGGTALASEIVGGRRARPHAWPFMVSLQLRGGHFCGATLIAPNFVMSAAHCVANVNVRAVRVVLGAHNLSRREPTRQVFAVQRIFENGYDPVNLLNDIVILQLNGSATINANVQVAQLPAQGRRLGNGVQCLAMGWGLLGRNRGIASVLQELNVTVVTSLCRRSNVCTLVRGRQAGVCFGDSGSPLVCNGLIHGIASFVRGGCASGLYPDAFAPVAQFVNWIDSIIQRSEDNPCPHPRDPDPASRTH
# Outline: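 Concentration-response to 50 uM max, run singly for chemicals passing a threshold (e.g., 30% inhibition) in a duplicate 25 uM single-point screen. Neutrophil-derived human elastase, absorbance read-out of enzyme activity at 1.5 h; DMSO baseline.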
# [9] = target: human Caspase 5 (CASP5), CASP5 (gene 838) (UniProt P51878); assay: NVS_ENZ_hCASP5: NovaScreen (NVS) Enzymatic Assay for human Caspase 5 (CASP5) (AID 2283137)
# human Caspase 5 (CASP5), CASP5 (gene 838), sequence (P51878 whole entry, looked up): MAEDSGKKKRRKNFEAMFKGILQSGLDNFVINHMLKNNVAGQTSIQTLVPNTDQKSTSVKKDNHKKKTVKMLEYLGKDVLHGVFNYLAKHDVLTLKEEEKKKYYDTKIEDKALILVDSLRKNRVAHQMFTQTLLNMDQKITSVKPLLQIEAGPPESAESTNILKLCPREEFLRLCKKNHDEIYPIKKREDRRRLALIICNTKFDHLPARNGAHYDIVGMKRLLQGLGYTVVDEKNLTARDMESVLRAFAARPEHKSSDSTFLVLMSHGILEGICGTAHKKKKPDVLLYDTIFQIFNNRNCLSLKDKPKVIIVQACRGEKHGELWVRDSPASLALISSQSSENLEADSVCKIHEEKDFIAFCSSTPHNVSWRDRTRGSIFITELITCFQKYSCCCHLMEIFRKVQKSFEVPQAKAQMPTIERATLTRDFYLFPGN
# Outline: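 Fluorescent substrate readout of CASP5 activity (loss-of-signal), measured 2 h post-dose. Protein expressed in E. coli. Primary screen duplicate at 25 uM; actives meeting threshold (e.g., 30% inhibition) rerun singleton, max 50 uM.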
# [10] = target: human AKT serine/threonine Kinase 2 (AKT2), AKT2 (gene 208) (UniProt P31751); assay: NVS_ENZ_hAKT2: NovaScreen (NVS) Enzymatic Assay for human AKT serine/threonine Kinase 2 (AKT2) (AID 2283141)
# Outline: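 Cell-free fluorescence/electrophoretic mobility shift readout of recombinant human AKT2 activity, 1 h after chemical dosing. Duplicate primary screen at 25 uM, then singleton concentration-response up to 50 uM; loss of signal versus DMSO baseline.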
# [11] = target: human Caspase 4 (CASP4), CASP4 (gene 837) (UniProt P49662); assay: NVS_ENZ_hCASP4: NovaScreen (NVS) Enzymatic Assay for human Caspase 4 (CASP4) (AID 2283143)
# human Caspase 4 (CASP4), CASP4 (gene 837), sequence (P49662 whole entry, looked up): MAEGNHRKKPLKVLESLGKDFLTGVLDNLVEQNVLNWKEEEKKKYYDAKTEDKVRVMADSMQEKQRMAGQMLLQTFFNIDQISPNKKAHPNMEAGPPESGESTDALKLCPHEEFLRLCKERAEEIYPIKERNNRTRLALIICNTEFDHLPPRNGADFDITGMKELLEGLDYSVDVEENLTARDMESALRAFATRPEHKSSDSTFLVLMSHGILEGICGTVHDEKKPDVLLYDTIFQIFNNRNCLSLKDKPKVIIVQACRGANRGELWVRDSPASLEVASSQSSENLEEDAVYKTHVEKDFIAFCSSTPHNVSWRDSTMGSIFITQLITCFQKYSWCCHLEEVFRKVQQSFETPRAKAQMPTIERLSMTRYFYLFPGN
# Outline: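 Compounds were first tested in duplicate at 25 uM, and hits were titrated singly to a 50 uM maximum. Recombinant protease from E. coli was read by fluorescence 2 h post-dose, and activity loss was fitted against the DMSO baseline.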
# [12] = target: human Caspase 8 (CASP8), CASP8 (gene 841) (UniProt Q14790); assay: NVS_ENZ_hCASP8: NovaScreen (NVS) Enzymatic Assay for human Caspase 8 (CASP8) (AID 2283146)
# Outline: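 The primary screen tested compounds in duplicate at a single 25 uM concentration, with actives followed up in concentration series. Activity of recombinant (E. coli) protease was measured by fluorescence 1 h post-dose, as signal loss against DMSO.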
# [13] = target: human Dual Specificity Protein Phosphatase 3 (DUSP3), DUSP3 (gene 1845) (UniProt P51452); assay: NVS_ENZ_hDUSP3: NovaScreen (NVS) Enzymatic Assay for human Dual Specificity Protein Phosphatase 3 (DUSP3) (AID 2283152);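 also: phosphatase activity of recombinant human DUSP3 on a fluorogenic substrate without cells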
# human Dual Specificity Protein Phosphatase 3 (DUSP3), DUSP3 (gene 1845), sequence (P51452 whole entry, looked up): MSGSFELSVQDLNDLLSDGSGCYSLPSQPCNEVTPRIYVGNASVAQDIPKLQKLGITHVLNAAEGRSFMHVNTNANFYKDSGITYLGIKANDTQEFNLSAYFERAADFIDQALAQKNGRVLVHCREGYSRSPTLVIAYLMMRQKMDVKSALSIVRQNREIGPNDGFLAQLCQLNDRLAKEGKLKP
# Outline: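 Cell-free fluorescence-intensity enzyme activity assay with recombinant protein and substrate; loss of signal fitted relative to DMSO baseline. Primary screen in duplicate at 25 uM, actives then run in concentration series; measured 0 h after dosing.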
# [14] = target: human Esterase Plasma (ES), BCHE (gene 590) (UniProt P06276); assay: NVS_ENZ_hES: NovaScreen (NVS) Enzymatic Assay for human Esterase Plasma (ES) (AID 2283157)
# human Esterase Plasma (ES), BCHE (gene 590), sequence (P06276 whole entry, looked up): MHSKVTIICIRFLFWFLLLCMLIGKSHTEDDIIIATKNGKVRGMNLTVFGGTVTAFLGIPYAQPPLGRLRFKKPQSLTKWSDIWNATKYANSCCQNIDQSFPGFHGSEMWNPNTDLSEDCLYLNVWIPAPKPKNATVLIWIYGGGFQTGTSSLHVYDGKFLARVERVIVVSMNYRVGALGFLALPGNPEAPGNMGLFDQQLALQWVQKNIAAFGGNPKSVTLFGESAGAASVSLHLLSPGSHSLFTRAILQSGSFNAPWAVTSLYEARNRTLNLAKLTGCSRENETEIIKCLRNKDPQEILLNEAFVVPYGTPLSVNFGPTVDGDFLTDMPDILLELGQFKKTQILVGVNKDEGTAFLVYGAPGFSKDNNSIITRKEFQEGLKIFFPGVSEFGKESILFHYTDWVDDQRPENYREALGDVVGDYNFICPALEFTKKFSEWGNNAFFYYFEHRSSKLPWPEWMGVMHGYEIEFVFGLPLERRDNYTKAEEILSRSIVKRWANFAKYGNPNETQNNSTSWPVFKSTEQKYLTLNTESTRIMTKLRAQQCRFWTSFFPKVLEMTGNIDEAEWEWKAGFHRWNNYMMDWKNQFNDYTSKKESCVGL
# Outline: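 Screening ran at 25 uM in duplicate, followed by singleton concentration series reaching 50 uM for actives. Human plasma protein, colorimetric detection, 0.25 h exposure, DMSO negative control.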
# [15] = target: human Fibroblast Growth Factor Receptor 1 (FGFR1), FGFR1 (gene 2260) (UniProt P11362); assay: NVS_ENZ_hFGFR1: NovaScreen (NVS) Enzymatic Assay for human Fibroblast Growth Factor Receptor 1 (FGFR1) (AID 2283159)
# Outline: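 Cell-free recombinant kinase with fluorescent substrate, product separated by electrophoretic mobility shift; read 1 hour after dosing, loss of signal relative to DMSO. Initial screen in duplicate at 25 uM, actives followed in concentration series.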
# [16] = target: human FYN Proto-Oncogene, Src family Tyrosine Kinase (Fyn), FYN (gene 2534) (UniProt P06241); assay: NVS_ENZ_hFyn: NovaScreen (NVS) Enzymatic Assay for human FYN Proto-Oncogene, Src family Tyrosine Kinase (Fyn) (AID 2283161)
# Outline: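 Cell-free kinase activity read by fluorescence after mobility-shift separation of substrate and product, 1 h post-dose. Initial single concentration 25 uM in duplicate, then concentration-response follow-up; DMSO baseline.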
# [17] = target: human Ephrin type-B Receptor 1 (EphB1), EPHB1 (gene 2047) (UniProt P54762); assay: NVS_ENZ_hEphB1: NovaScreen (NVS) Enzymatic Assay for human Ephrin type-B Receptor 1 (EphB1) (AID 2283154)
# Outline: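 Recombinant EphB1 activity read by fluorescence after mobility-shift separation of product from substrate, 1 h post-dosing. Compounds screened in duplicate at 25 uM; inhibition scored as signal loss relative to DMSO.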
smiles,measurement,setting,value
Cc1ccc(-c2c(Cl)nc(C#N)n2S(=O)(=O)N(C)C)cc1,outcome,[1],inactive
same,outcome,[2],inactive
same,AC50,[3],23.5 µM (active)
same,AC50,[4],6.49 µM (active)
same,outcome,[5],inactive
same,outcome,[6],inactive
same,outcome,[7],inactive
Oc1ccccc1-c1ccccc1,outcome,[1],inactive
same,outcome,[3],inactive
same,outcome,[8],inactive
CCOP(=S)(OCC)SCn1c(=O)oc2cc(Cl)ccc21,outcome,[1],inactive
same,AC50,[2],14.4 µM (active)
CNC(=S)S,outcome,[9],inactive
same,outcome,[2],inactive
same,outcome,[10],inactive
same,outcome,[3],inactive
same,outcome,[11],inactive
same,outcome,[12],inactive
same,outcome,[4],inactive
same,outcome,[5],inactive
same,outcome,[13],inactive
same,outcome,[8],inactive
CO/C=C(/C(=O)OC)c1ccccc1Oc1cc(Oc2ccccc2C#N)ncn1,outcome,[9],inactive
same,AC50,[1],14.7 µM (active)
same,outcome,[1],inactive
same,outcome,[11],inactive
same,outcome,[13],inactive
same,outcome,[8],inactive
same,outcome,[6],inactive
same,AC50,[14],26.3 µM (active) and 26.4 µM (active) and 10 µM (active)
same,outcome,[15],inactive
O=C(Nc1ccccc1)Nc1ccnc(Cl)c1,outcome,[9],inactive
same,AC50,[2],5.29 µM (active)
same,outcome,[16],inactive
CC1COC(Cn2cncn2)(c2ccc(Oc3ccc(Cl)cc3)cc2Cl)O1 (configuration not stated),outcome,[1],inactive
same,outcome,[13],inactive
same,outcome,[17],inactive
COC(=O)N(OC)c1ccccc1COc1ccn(-c2ccc(Cl)cc2)n1,AC50,[2],11.6 µM (active)
COc1nc(NC(C)C)nc(NC(C)C)n1,outcome,[9],inactive
CCCC1COC(Cn2cncn2)(c2ccc(Cl)cc2Cl)O1 (configuration not stated),outcome,[9],inactive
CC(C)Oc1cc(-n2nc(C(C)(C)C)oc2=O)c(Cl)cc1Cl,outcome,[2],inactive
same,outcome,[11],inactive
CCCCNC(=O)n1c(NC(=O)OC)nc2ccccc21,outcome,[1],inactive
same,outcome,[3],inactive
same,outcome,[5],inactive
same,outcome,[8],inactive
same,outcome,[17],inactive
